± gives the standard deviation.
Test system: MILI (PIWIL2) piRISC loaded with L1MC piRNA (26 nt)
Experiment: pre-steady-state target cleavage rate (min^-1); guide: L1MC piRNA 5'p-UAACUAAAUACUAUGCAAGCUGUAGG; MIWI and MILI are mouse PIWI proteins and EfPiwi is from a freshwater sponge; tags in brackets are library labels; higher = faster piRNA-guided slicing of the target
In short: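 The pre-steady-state cleavage rate came from a burst-and-steady-state fit to pooled data from three Cleave-'n-Seq trials, in which uncleaved targets were sequenced and normalised to depth and to weakly complementary targets. Each reaction held 0.1 nM transcribed, DNA-blocked target RNA library and 1 nM active affinity-purified piRISC carrying one synthetic guide, with or without 500 nM GTSF1 partner protein, in HEPES–potassium acetate buffer at 33 °C for 0–8 or 0–960 min. k3 was capped at 0.0001 min^-1.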

[1] = auxiliary factor: 500 nM mouse GTSF1
[2] = auxiliary factor: none (no GTSF1)

| Sequence | pre-steady-state target cleavage rate [1] | pre-steady-state target cleavage rate [2] |
| --- | --- | --- |
| UCCUGGAUGUCGUUGCAUAGUAAUUAGUAA | 0.0579 ± 0.013 | – |
| UCCUGGAUGUCGAACCAUAGUUAAUAGUUA | < 0.0001 | – |
| UCCUGGAUGUCCUUGCAUUGAAUUUAGUUA | 0.00493 ± 0.0046 | – |
| UCCUGCUACAGCUUGGUUAGUAUUUAGAAA | 0.018 ± 0.007 | – |
| UCCUGGAUGUGCUUGCAUAGUAAAUAGUUA | 0.0601 ± 0.012 | – |
| UCCUGGAUGUCGAACGUUAGUUAUUUAGUUA | – | < 0.0001 |
| UCCUGGUACAGCUUGCAUAGUAUAAUCAAA | 0.0264 ± 0.0091 | – |
| UCCUGGAUGAGCUUGCAUACUAUUUACUUA | 0.00478 ± 0.0043 | – |
| UCCUGGAUGUCCAUGCAUAGUAUUUAGUAA | 0.0373 ± 0.011 | – |
| UCCUGGAACAGCUUGCAUAGAAAUUAGUUA | 0.0351 ± 0.0085 | – |
| UCCUGGAUGUCGAUGGAUUGUAUUUAGUUA | – | < 0.0001 |
| UCCUGGAUGUCCUUCCAUAGUAUUUAGUUA | 0.0223 ± 0.008 | – |
| UCCUGCUACACCUUGCAUAGUAUAUAGUUA | 0.18 ± 0.037 | – |
| UCCUGGAUGUCGAACGAUCAGUAUUUAGUUA | < 0.0001 | – |
| UCCUGGAUGUCGAUGCAUAGUAUUUAGUGA | 0.0843 ± 0.016 | – |
| UCCUGGAUGUGCUUGCAUAGAAUAUAGUUA | 0.00814 ± 0.0043 | – |
| UCCUGGAUCAGCUUGCAUAGUAUUUUGAAA | 0.108 ± 0.027 | – |
| UCCUGGAUGUCGAACGUAAGUAUUUAGUUC [g2:g12:cont:t1C] | – | < 0.0001 |
| UCCUGGAUGUCGAAGCAUAUAUUUAGUUA | – | < 0.0001 |
| UCCUGGAUGUCGAACCAUAGUAAUUUGUUA | – | < 0.0001 |
| UCCUGCUUGAGCUUGCAUAGUAUUUUCAAA | 0.0372 ± 0.013 | – |
| UCCUGGAUGACGUUGCAUAGUAUUUAGAAA | 0.0501 ± 0.014 | – |
| UCCUGGAUGAGCUUGGUAAGUAUUUAGUAA | 0.00762 ± 0.0042 | – |
| UCCUGGAUGUCGAUGCAUAGUAUUUAGGUA | 0.0275 ± 0.011 | – |
